Data reported in article PMC11006913.
Positions count from the first letter of the chain named.

Assays:
Experiment in all cases: PBM; 200 nM protein, PBS
Details in all cases: dsDNA, one strand shown
NKX2-4 [1] = target: T1, NKX2-4 (Homo sapiens, UniProt Q9H2Z4 175-261, P217L)
T1 sequence: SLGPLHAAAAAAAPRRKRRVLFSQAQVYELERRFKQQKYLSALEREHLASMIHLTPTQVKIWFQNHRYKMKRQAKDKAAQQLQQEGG

NKX2-4 [2] = target: T2, NKX2-4 (Homo sapiens, UniProt Q9H2Z4 175-261, T231S)
T2 sequence: T1 sequence with L43P, T57S

PRRX1 [3] = target: PRRX1 (Homo sapiens, UniProt P54821 80-166, F113S)
PRRX1 (Homo sapiens, UniProt P54821 80-166, F113S), sequence (P54821 80-166 F113S): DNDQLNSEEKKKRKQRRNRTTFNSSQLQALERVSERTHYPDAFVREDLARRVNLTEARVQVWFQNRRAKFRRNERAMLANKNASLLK

NKX2-4 [4] = target: T3, NKX2-4 (Homo sapiens, UniProt Q9H2Z4 175-261)
T3 sequence: T1 sequence with L43P

NKX2-4 [5] = target: T4, NKX2-4 (Homo sapiens, UniProt Q9H2Z4 175-261, R246Q)
T4 sequence: T1 sequence with L43P, R72Q

PRRX1 [6] = target: PRRX1 (Homo sapiens, UniProt P54821 80-166)
PRRX1 (Homo sapiens, UniProt P54821 80-166), sequence (P54821 80-166): as the sequence (P54821 80-166 F113S) above, with S34F counted along it

HOXD13 [7] = target: HOXD13 (Homo sapiens, UniProt P35453 263-343, T313R)
HOXD13 (Homo sapiens, UniProt P35453 263-343, T313R), sequence (P35453 263-343 T313R): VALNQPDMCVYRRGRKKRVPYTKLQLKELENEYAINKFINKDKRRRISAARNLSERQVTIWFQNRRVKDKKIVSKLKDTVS

HOXD13 [8] = target: HOXD13 (Homo sapiens, UniProt P35453 263-343)
HOXD13 (Homo sapiens, UniProt P35453 263-343), sequence (P35453 263-343): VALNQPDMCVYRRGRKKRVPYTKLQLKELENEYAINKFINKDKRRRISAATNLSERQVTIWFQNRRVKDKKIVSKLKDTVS

HOXD13 [9] = target: HOXD13 (Homo sapiens, UniProt P35453 263-343, T313A)
HOXD13 (Homo sapiens, UniProt P35453 263-343, T313A), sequence (P35453 263-343 T313A): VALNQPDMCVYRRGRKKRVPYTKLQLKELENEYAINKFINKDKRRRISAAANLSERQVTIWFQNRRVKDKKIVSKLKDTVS

NKX2-6 [10] = target: T5, NKX2-6 (Homo sapiens, UniProt A6NCS4 118-204, R150C)
T5 sequence: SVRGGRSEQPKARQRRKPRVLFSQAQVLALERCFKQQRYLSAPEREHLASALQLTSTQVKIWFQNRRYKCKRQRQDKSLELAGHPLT

HOXC10 [11] = target: HOXC10 (Homo sapiens, UniProt Q9NYD6 254-340)
HOXC10 (Homo sapiens, UniProt Q9NYD6 254-340), sequence (Q9NYD6 254-340): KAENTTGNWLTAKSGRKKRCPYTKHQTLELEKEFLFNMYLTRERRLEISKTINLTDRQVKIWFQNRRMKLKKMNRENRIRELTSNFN

HOXC10 [12] = target: HOXC10 (Homo sapiens, UniProt Q9NYD6 254-340, K271E)
HOXC10 (Homo sapiens, UniProt Q9NYD6 254-340, K271E), sequence (Q9NYD6 254-340 K271E): as the sequence (Q9NYD6 254-340) above, with K18E counted along it

NKX2-6 [13] = target: T6, NKX2-6 (Homo sapiens, UniProt A6NCS4 118-204)
T6 sequence: T5 sequence with C33R

NKX2-6 [14] = target: T7, NKX2-6 (Homo sapiens, UniProt A6NCS4 118-204, F151L)
T7 sequence: T5 sequence with C33R, F34L

ALX4 [15] = target: ALX4 (Homo sapiens, UniProt Q9H161 200-286)
ALX4 (Homo sapiens, UniProt Q9H161 200-286), sequence (Q9H161 200-286): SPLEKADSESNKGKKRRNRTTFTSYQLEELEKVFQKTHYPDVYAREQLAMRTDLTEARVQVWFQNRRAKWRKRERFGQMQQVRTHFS

ALX4 [16] = target: ALX4 (Homo sapiens, UniProt Q9H161 200-286, Q225E)
ALX4 (Homo sapiens, UniProt Q9H161 200-286, Q225E), sequence (Q9H161 200-286 Q225E): as the sequence (Q9H161 200-286) above, with Q26E counted along it

HOXB6 [17] = target: HOXB6 (Homo sapiens, UniProt P17509 132-218, K202E)
HOXB6 (Homo sapiens, UniProt P17509 132-218, K202E), sequence (P17509 132-218 K202E): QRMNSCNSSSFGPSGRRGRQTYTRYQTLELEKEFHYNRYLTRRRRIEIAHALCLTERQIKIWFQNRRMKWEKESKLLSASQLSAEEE

HOXB6 [18] = target: HOXB6 (Homo sapiens, UniProt P17509 132-218)
HOXB6 (Homo sapiens, UniProt P17509 132-218), sequence (P17509 132-218): as the sequence (P17509 132-218 K202E) above, with E71K counted along it

CCCGCCTC
binding signal (NKX2-4 [1]): 9.39 upbm affinity estimate (log intensity, higher = more binding, comparable within an allelic series) | binding signal (NKX2-4 [2]): 9.25 upbm affinity estimate (log intensity, higher = more binding, comparable within an allelic series) | binding signal (PRRX1 [3]): 9.33 upbm affinity estimate (log intensity, higher = more binding, comparable within an allelic series) | binding signal (NKX2-4 [4]): 9.39 upbm affinity estimate (log intensity, higher = more binding, comparable within an allelic series) | binding signal (NKX2-4 [5]): 9.31 upbm affinity estimate (log intensity, higher = more binding, comparable within an allelic series) | binding signal (PRRX1 [6]): 8.99 upbm affinity estimate (log intensity, higher = more binding, comparable within an allelic series)

CGCCGCAG
binding signal (NKX2-4 [1]): 9.48 upbm affinity estimate (log intensity, higher = more binding, comparable within an allelic series) | binding signal (NKX2-4 [2]): 9.2 upbm affinity estimate (log intensity, higher = more binding, comparable within an allelic series) | binding signal (NKX2-4 [4]): 9.51 upbm affinity estimate (log intensity, higher = more binding, comparable within an allelic series) | binding signal (HOXD13 [7]): 9.57 upbm affinity estimate (log intensity, higher = more binding, comparable within an allelic series) | binding signal (HOXD13 [8]): 9.58 upbm affinity estimate (log intensity, higher = more binding, comparable within an allelic series) | binding signal (NKX2-4 [5]): 9.58 upbm affinity estimate (log intensity, higher = more binding, comparable within an allelic series) | binding signal (HOXD13 [9]): 9.63 upbm affinity estimate (log intensity, higher = more binding, comparable within an allelic series)

AAAGGCGG
binding signal (NKX2-4 [1]): 9.6 upbm affinity estimate (log intensity, higher = more binding, comparable within an allelic series) | binding signal (NKX2-4 [2]): 9.51 upbm affinity estimate (log intensity, higher = more binding, comparable within an allelic series) | binding signal (NKX2-4 [4]): 9.55 upbm affinity estimate (log intensity, higher = more binding, comparable within an allelic series) | binding signal (NKX2-6 [10]): 9.54 upbm affinity estimate (log intensity, higher = more binding, comparable within an allelic series) | binding signal (NKX2-4 [5]): 9.58 upbm affinity estimate (log intensity, higher = more binding, comparable within an allelic series)

AGCCTCAG
binding signal (NKX2-4 [1]): 9.76 upbm affinity estimate (log intensity, higher = more binding, comparable within an allelic series) | binding signal (NKX2-4 [2]): 9.76 upbm affinity estimate (log intensity, higher = more binding, comparable within an allelic series) | binding signal (HOXC10 [11]): 10.1 upbm affinity estimate (log intensity, higher = more binding, comparable within an allelic series) | binding signal (NKX2-4 [4]): 9.79 upbm affinity estimate (log intensity, higher = more binding, comparable within an allelic series) | binding signal (HOXC10 [12]): 10.1 upbm affinity estimate (log intensity, higher = more binding, comparable within an allelic series) | binding signal (NKX2-4 [5]): 9.76 upbm affinity estimate (log intensity, higher = more binding, comparable within an allelic series)

GATGAGGA
binding signal (NKX2-4 [1]): 11.4 upbm affinity estimate (log intensity, higher = more binding, comparable within an allelic series) | binding signal (NKX2-4 [2]): 11.6 upbm affinity estimate (log intensity, higher = more binding, comparable within an allelic series) | binding signal (NKX2-4 [4]): 11.3 upbm affinity estimate (log intensity, higher = more binding, comparable within an allelic series)

CTATTAAC
binding signal (NKX2-4 [1]): 11.7 upbm affinity estimate (log intensity, higher = more binding, comparable within an allelic series) | binding signal (NKX2-4 [2]): 11.8 upbm affinity estimate (log intensity, higher = more binding, comparable within an allelic series) | binding signal (NKX2-4 [4]): 11.6 upbm affinity estimate (log intensity, higher = more binding, comparable within an allelic series) | binding signal (HOXD13 [7]): 10.8 upbm affinity estimate (log intensity, higher = more binding, comparable within an allelic series) | binding signal (HOXD13 [8]): 12 upbm affinity estimate (log intensity, higher = more binding, comparable within an allelic series) | binding signal (NKX2-4 [5]): 11.8 upbm affinity estimate (log intensity, higher = more binding, comparable within an allelic series) | binding signal (HOXD13 [9]): 11.8 upbm affinity estimate (log intensity, higher = more binding, comparable within an allelic series)

CACTTTGA
binding signal (NKX2-4 [1]): 11.7 upbm affinity estimate (log intensity, higher = more binding, comparable within an allelic series) | binding signal (NKX2-4 [2]): 12 upbm affinity estimate (log intensity, higher = more binding, comparable within an allelic series) | binding signal (NKX2-4 [4]): 11.6 upbm affinity estimate (log intensity, higher = more binding, comparable within an allelic series) | binding signal (NKX2-4 [5]): 12 upbm affinity estimate (log intensity, higher = more binding, comparable within an allelic series)

CACGCCGC
binding signal (NKX2-4 [1]): 9.39 upbm affinity estimate (log intensity, higher = more binding, comparable within an allelic series) | binding signal (NKX2-4 [2]): 9.34 upbm affinity estimate (log intensity, higher = more binding, comparable within an allelic series) | binding signal (NKX2-4 [4]): 9.42 upbm affinity estimate (log intensity, higher = more binding, comparable within an allelic series) | binding signal (NKX2-6 [10]): 9.39 upbm affinity estimate (log intensity, higher = more binding, comparable within an allelic series) | binding signal (NKX2-6 [13]): 9.52 upbm affinity estimate (log intensity, higher = more binding, comparable within an allelic series) | binding signal (NKX2-4 [5]): 9.48 upbm affinity estimate (log intensity, higher = more binding, comparable within an allelic series) | binding signal (NKX2-6 [14]): 9.29 upbm affinity estimate (log intensity, higher = more binding, comparable within an allelic series)

AGAGGGCT
binding signal (NKX2-4 [1]): 11.7 upbm affinity estimate (log intensity, higher = more binding, comparable within an allelic series) | binding signal (NKX2-4 [2]): 11.9 upbm affinity estimate (log intensity, higher = more binding, comparable within an allelic series) | binding signal (NKX2-4 [4]): 11.7 upbm affinity estimate (log intensity, higher = more binding, comparable within an allelic series)

CGTCCCGA
binding signal (NKX2-4 [1]): 9.52 upbm affinity estimate (log intensity, higher = more binding, comparable within an allelic series) | binding signal (NKX2-4 [2]): 9.51 upbm affinity estimate (log intensity, higher = more binding, comparable within an allelic series) | binding signal (ALX4 [15]): 8.27 upbm affinity estimate (log intensity, higher = more binding, comparable within an allelic series) | binding signal (NKX2-4 [4]): 9.43 upbm affinity estimate (log intensity, higher = more binding, comparable within an allelic series) | binding signal (ALX4 [16]): 8.37 upbm affinity estimate (log intensity, higher = more binding, comparable within an allelic series) | binding signal (NKX2-4 [5]): 9.52 upbm affinity estimate (log intensity, higher = more binding, comparable within an allelic series)

ACTCCTCG
binding signal (NKX2-4 [1]): 11.6 upbm affinity estimate (log intensity, higher = more binding, comparable within an allelic series) | binding signal (NKX2-4 [2]): 11.8 upbm affinity estimate (log intensity, higher = more binding, comparable within an allelic series) | binding signal (NKX2-4 [4]): 11.5 upbm affinity estimate (log intensity, higher = more binding, comparable within an allelic series)

ACCATTGA
binding signal (NKX2-4 [1]): 11.3 upbm affinity estimate (log intensity, higher = more binding, comparable within an allelic series) | binding signal (NKX2-4 [2]): 11.5 upbm affinity estimate (log intensity, higher = more binding, comparable within an allelic series) | binding signal (NKX2-4 [4]): 11.3 upbm affinity estimate (log intensity, higher = more binding, comparable within an allelic series) | binding signal (HOXB6 [17]): 9.55 upbm affinity estimate (log intensity, higher = more binding, comparable within an allelic series) | binding signal (NKX2-4 [5]): 11.5 upbm affinity estimate (log intensity, higher = more binding, comparable within an allelic series) | binding signal (HOXB6 [18]): 10.2 upbm affinity estimate (log intensity, higher = more binding, comparable within an allelic series)

AGATGCCG
binding signal (NKX2-4 [1]): 9.76 upbm affinity estimate (log intensity, higher = more binding, comparable within an allelic series) | binding signal (NKX2-4 [2]): 9.8 upbm affinity estimate (log intensity, higher = more binding, comparable within an allelic series) | binding signal (ALX4 [15]): 8.1 upbm affinity estimate (log intensity, higher = more binding, comparable within an allelic series) | binding signal (NKX2-4 [4]): 9.82 upbm affinity estimate (log intensity, higher = more binding, comparable within an allelic series) | binding signal (ALX4 [16]): 8.32 upbm affinity estimate (log intensity, higher = more binding, comparable within an allelic series) | binding signal (NKX2-4 [5]): 9.91 upbm affinity estimate (log intensity, higher = more binding, comparable within an allelic series)
